Activation data for 50 compounds are collected here from PubChem BioAssay AID743398 (Broad Institute, 2014).

Screen size: about 300,000 compounds; about 3,600 (1.2%) were called active. Cut-off read from the data, not from the text of the source: active = activation above about 30% (passing the limit was not always enough); inconclusive = no clear call, values can overlap the other calls. The full list was thinned out, with actives kept by preference.

This assay in a line: activation of beta-catenin signaling reporter – cell-based, plate reader, single point, primary screen (AID 743398).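 Note: 0% = neutral control wells and 100% = positive control wells.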 To be noted: Wnt/beta-catenin reporter cell assay, activator, at 9.35 µM, stronger effect = higher value.
For `CCc1ccccc1NC(=O)CSc1nnc(CCNC(=O)OC(C)(C)C)o1`, the activation is -2.11% (inactive).

Consider `O=C(Nc1nnc(C2CC2)s1)c1ccccn1`, for which the activation is 3.38% (inactive).

Regarding `Fc1ccccc1-c1cc2cc3c(cc2cn1)OCO3`, the activation was 40.7% (active).

Consider `c1ccc(C2=Nc3cccc4cccc(c34)N2)cc1`, for which the activation is -4.88% (inactive).

As to `Nc1[nH]c(C(=O)c2ccc(Br)cc2)c(-c2ccc3c(c2)OCO3)c1C(=O)NCCc1c[nH]c2ccccc12`, the activation is 0.212% (inactive).

Take `CCOC(=O)/C=C/c1ccccc1O`: the activation was -1.18% (inactive).

`Cn1c(NC(=O)c2ccccc2)nc2ccccc21`: the activation was 19.2% (inactive).

Take `Cc1cc(C(=O)COc2ccc(Br)cc2F)c(C)n1C1CC1`: the activation is 35.3% (active).

On to `CC1CCN(C(=O)c2ncn3c2C(=O)N[C@@H](C)C3)CC1`, for which the activation is -1.28% (inactive).

Take `O=C(/C=C/c1ccccc1)Nc1nnc(SCC(=O)c2ccc3ccccc3c2)s1`: the activation was -11.8% (inactive).

As to `O=C(CN1CCN(c2ccc(Cl)cc2)CC1)c1ccccc1`, the activation was 0.814% (inactive).

Take `CCN1CCN(C(c2cccnc2)c2cc(Cl)c3cccnc3c2O)CC1` (stereo not given): the activation is 61.4% (active).

Consider `CCCCNc1cccc2c1S(=O)(=O)N[C@@H](C)CO2`, for which the activation was -1.25% (inactive).

In the case of `O=C1Nc2ccccc2NC(c2ccc3c(c2)OCO3)=C1N(Cc1ccc(F)cc1)C(=O)c1ccco1`, the activation was -2.97% (inactive).

Take `O=S1(=O)c2c(cccc2N2CCCC2)O[C@H](COCc2ccccc2)CN1C1CC1`: the activation is -2.59% (inactive).

As to `CCN(CC)CCN(C)C(c1ccnc2ccccc12)c1nnnn1-c1ccc2c(c1)OCCO2` (stereo not given), the activation was -2.38% (inactive).

For `O=C(NCCOc1ccccc1)c1ccccc1F`, the activation was 2.79% (inactive).

For the compound `COc1cc(/C=C2/C(=O)ON=C2C)ccc1OCc1ccccc1F`, the activation is 48.1% (active).

Regarding `CC(NC(=O)CSc1nc2c(cc1C#N)CN(C)CC2)c1ccccc1` (stereo not given), the activation is -0.152% (inactive).

For the compound `COc1ccc(OC)c(-c2csc(-c3cccs3)n2)c1`, the activation is 3.92% (inactive).

For `Cc1sc2ncnc(N3CCC(C(=O)Nc4ccc(F)cc4Cl)CC3)c2c1C`, the activation was -1.16% (inactive).

With `Cc1ccc(OC(=O)c2c(C)nn(-c3ccccc3)c2C)cc1`, the activation is 57.6% (active).

Consider `CC(C)Oc1ccc(CN2CCC2(C)C(=O)NCc2ccc(C(F)(F)F)cc2)cc1` (stereo not given), for which the activation was -2.84% (inactive).

For `O=C(/C=C/c1ccc([N+](=O)[O-])o1)NNC(=O)c1ccc(F)cc1`, the activation is 37.2% (active).

As for `CCCCCCCCN1C(=O)[C@@H](CC(=O)NCc2ccccc2)C[C@@]2(C(=O)OC)C1=C[C@H](C(C)(C)C)O[C@@H]2C`, the activation is -15% (inactive).

For `Oc1ccc(CN2CCN(c3ncccn3)CC2)cc1`, the activation was -0.601% (inactive).

Take `CCOC(=O)N1CCC(Nc2c(NCCCN3CCN(c4ccc(OC)cc4)CC3)c(=O)c2=O)CC1`: the activation is 33.6% (active).

Turning to `O=C(c1ccc(F)cc1)n1c(=S)nc2ccccn21`, the activation is 55.5% (active).

As to `Nc1ccn([C@@H]2O[C@H](C(=O)N[C@H]3CCCCNC3=O)[C@@H](O)[C@H]2O)c(=O)n1`, the activation was -3.4% (inactive).

On to `CN[C@H]1C[C@H]2c3[nH]c4c(-c5ccccc5)cccc4c3CCN2C(=O)[C@H]1[C@H](C)O`, for which the activation was -5.37% (inactive).

Turning to `O=C1CC(c2ccccc2)=NN1c1ccc([N+](=O)[O-])cc1`, the activation was 5.66% (inactive).

On to `COc1cc(C(O)c2nc3ccccc3n2C)cc(OC)c1OC` (stereo not given), for which the activation is -0.72% (inactive).

Take `COc1ccc(N=C(C)c2sc3ccccc3c2O)cc1`: the activation is 50.3% (active).

For the compound `O=c1[nH]c(-c2ccccc2)cn1C1CCN(Cc2ccc(-c3nc4ccc(F)cc4nc3-c3ccccc3)cc2)CC1`, the activation was 0.441% (inactive).

Regarding `O=C(NN=Cc1ccc(N2CCOCC2)cc1)c1cc2ccccc2cc1O`, the activation was -3.76% (inactive).

With `O=C(Nc1ccc(Cl)cn1)c1ccc2c(c1)OCCO2`, the activation is 24.2% (inactive).

As for `CCOC(=O)[C@]12CCC=C1N(Cc1ccco1)C(=O)[C@H](CC(=O)NCc1cccc(C(F)(F)F)c1)C2`, the activation is -1.73% (inactive).

Regarding `O=C(NCCS(=O)(=O)NCc1ccc(Cl)cc1)c1ccccc1`, the activation was -1.51% (inactive).

On to `CCC(C)(C)NC(=O)C(c1cccn1C)N(Cc1ccc(C)cc1)C(=O)Cn1nnc2ccccc21` (stereo not given), for which the activation was 0.194% (inactive).

In the case of `Cc1csc(NC(=O)C2=COCCO2)n1`, the activation was 5.46% (inactive).

For `CCC(=O)N1Cc2cc(C(=O)NCc3cccc(F)c3)nc(-c3cccc(C4=CCCC4)c3)c2[C@H]1CCO`, the activation was -0.49% (inactive).

With `CCOC(=O)[C@]12CCC=C1N(Cc1cccc3ccccc13)C(=O)[C@H](CC(=O)NCc1cccc(C(F)(F)F)c1)C2`, the activation is -1.93% (inactive).

For the compound `COc1cccc(-c2cnc3c(NC(C)=O)cc(-c4cccc(NC(C)=O)c4)cn23)c1`, the activation was -2.59% (inactive).

For the compound `Cc1ccc(S(=O)(=O)N2CCN(C(=O)CSc3cc(C)ccc3C)CC2)c(C)c1`, the activation was -0.764% (inactive).

For `NC(=O)CSc1nnc(NC(=O)c2ccc(Br)o2)s1`, the activation is 3.36% (inactive).

As to `C[C@H](O)[C@@H]1CN2CCc3ccc(-c4ccc5c(c4)OCO5)cc3[C@@H]2C[C@@H]1N(C)C(=O)C1CCCCC1`, the activation is 23.5% (inactive).

As for `O=C(CNC(=O)c1ccccc1F)c1ccc(Br)cc1`, the activation was 39% (active).

Take `Cc1cc(CO)nn1-c1ccc([N+](=O)[O-])cc1`: the activation was 3.25% (inactive).

For `CC(=O)C1=C(C)N(Cc2ccc(Cl)cc2)C(=S)NC1c1ccc(F)cc1` (stereo not given), the activation was -10% (inactive).

In the case of `Cc1ccccc1-c1nc(NC(C)C)nc2cc(-c3ccccc3)sc12`, the activation was -8.66% (inactive).
